In experiment [1] the target is Glucocorticoid receptor (Homo sapiens) (UniProt P04150). Description: qHTS assay for small molecule agonists of glucocorticoid receptor signaling (AID 588532; active = well fitted curve in the direction sought with a large enough effect in the signal ratio, with a control signal flat; the % refers to the signal ratio;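 note: 100% = dexamethasone at 0.1 µM and 0% = DMSO only wells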). The conditions noted are these: HeLa MMTV-bla, beta-lactamase ratio, agonist, 18 h; activation: stronger effect = higher value, percent of dexamethasone control, DMSO zero. The method in brief:
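Titration series, up to 92 uM, applied to GRE-bla HeLa cells for 18 h at 37 C. Detection by CCF4 FRET substrate after 2 h at RT.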

The target is the same in experiment [2]. Description: qHTS assay for small molecule antagonists of glucocorticoid receptor signaling (AID 588533; active = well fitted inhibition curve with a large enough effect in the signal ratio, with a control signal flat, not every such curve was filed as active; the % refers to the signal ratio;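 note: cells stimulated with 2 nM dexamethasone as agonist; % is set by controls: 0 for no effect and ±100 for the full control effect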). Put shortly:
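Antagonist-mode qHTS: compound titrations added to GRE-bla HeLa cells, then dexamethasone 2 nM final; 18 h, 37 C. CCF4 FRET fluorescence normalized to dexamethasone and DMSO; IC50 from Hill fit.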
(In general: Quantitative high-throughput screening tests each substance at several concentrations.)

For experiment [3], the target named is Peroxisome proliferator-activated receptor delta (Homo sapiens) (UniProt Q03181). Description: qHTS assay for small molecule agonists of peroxisome proliferator-activated receptor delta signaling (AID 588534).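 Note: 0% = DMSO basal wells and 100% = positive control agonist at 10 µM.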 The method in brief:
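Agonist-mode beta-lactamase reporter readout (CCF4 dye, 2 h at RT) after 18 h at 37 °C exposure to a titration; Hill-equation fitting gave EC50 and maximal response.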

The target of experiment [4] is Peroxisome proliferator-activated receptor gamma (Homo sapiens) (UniProt P37231). Description: qHTS assay for small molecule agonists of peroxisome proliferator-activated receptor gamma signaling (AID 588536; active = well fitted curve in the direction sought with a large enough effect in the signal ratio, with a control signal flat, not every such curve was filed as active; the % refers to the signal ratio). The method in brief: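 Using GeneBLAzer HEK293 cells, response was quantified by CCF4 fluorescence and normalized between basal DMSO (0%) and rosiglitazone 2 uM (100%); curves yielded half-maximal stimulation concentration and efficacy.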

The target of experiment [5] is Vitamin D3 receptor (Homo sapiens) (UniProt P11473). Nature of the experiment: qHTS assay for small molecule antagonists of vitamin D receptor signaling (AID 588541).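 Note: receptor activated by calcitriol during compound treatment; series mostly up to about 77 µM; % is set by controls: 0 for no effect and ±100 for the full control effect.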 The method in brief:
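VDR-UAS-bla HEK293T cells (2000/well, 2% charcoal-stripped FBS) were treated with titrated compounds plus 1-alpha,25-dihydroxyvitamin D3 (50 nM or 3 nM final) for 16 h at 37 C. CCF4 beta-lactamase fluorescence was read; Hill fits gave IC50.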

Experiment [6] can be described thus: qHTS assay for small molecule agonists of retinoid X receptor alpha signaling (AID 588544). Note: potency is the fitted concentration of half-maximal effect. The conditions noted are these: HEK293T RXRa-UAS-bla, beta-lactamase reporter, 18 h; 530 nm emission.
For experiment [7], the target named is Retinoic acid receptor RXR-alpha (Homo sapiens) (UniProt P19793). The description is as above.
In experiment [8] the target is Thyroid hormone receptor beta (Homo sapiens) (UniProt P10828). Description: qHTS assay for small molecule agonists of thyroid hormone receptor beta signaling (AID 588545).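 Note: 0% = DMSO only and 100% = 10 nM T3.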 The method in brief:
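TR-UAS-bla-GripTite HEK 293 cells in medium with 2% charcoal/dextran FBS, 0.1 mM NEAA and 1 mM sodium pyruvate were treated with titrated compounds for 18 hrs at 37 C. Beta-lactamase reporter was read with CCF4 dye (ex 405, em 460/530 nm); EC50 from Hill fits.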

Experiment [9] can be described thus: qHTS assay for small molecule antagonists of retinoid X receptor alpha signaling (AID 588546; active = well fitted inhibition curve with a large enough effect in the signal ratio, with a control signal flat, not every such curve was filed as active; the % refers to the signal ratio;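 note: cells stimulated with 9-cis-retinoic acid as agonist; % is set by controls: 0 for no effect and ±100 for the full control effect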). The conditions noted are these: HEK293T RXRa-UAS-bla, beta-lactamase ratio, antagonist mode; measured here: W530 green channel, cytotoxicity proxy. The method in brief: (§1)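 Beta-lactamase reporter inhibition, read as CCF4 fluorescence ratio (ex 405, em 460/530 nm) after 2 h at RT. HEK293T UAS-bla cells, 2500/well, were stimulated with 9-cis-RA at 500 or 100 nM final alongside test compound for 18 h at 37 C.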

The target of experiment [10] is Retinoic acid receptor RXR-alpha (Homo sapiens) (UniProt P19793). The experiment is described as above. The conditions noted are these: HEK293T RXRa-UAS-bla, beta-lactamase ratio, antagonist mode. The method in brief:
as §1

The nature of experiment [11]: qHTS assay for small molecule activators of the nuclear factor-kappa B (NF-kB) signaling pathway (AID 651749; active = well fitted activation curve with a large enough effect in the signal ratio; the % refers to the signal ratio; note: series mostly up to about 77 µM; % of control where 0% means no effect). Conditions: NF-kB-bla ME-180 cells, beta-lactamase FRET ratio, 16 h; activation: stronger effect = higher value. The method in brief: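 Human ME-180 cervical cells with an NF-kB-bla construct; compounds added via 23 nL pin transfer, DMSO as vehicle; incubation 16 hr. Reporter activity measured by FRET disruption.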

Experiment [12] in a line: qHTS assay for environmental chemicals that activate the Aryl hydrocarbon Receptor (AhR) signaling pathway (AID 651777; active = well fitted curve in the direction sought with a large enough effect; an effect the other way counts as inactive or inconclusive; note: nearly all actives have a fitted effect of over 15% in size; note: potency is the fitted concentration of half-maximal effect; for activation: % of control where 0% means no effect). The conditions noted are these: 1A2-DRE human hepatoma cells, luciferase, 24 h; activation: stronger effect = higher value. The method in brief: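 AhR activation is scored as a rise in luciferase from a stable DRE–CYP1A2 promoter construct in human hepatoma cells. Treatment lasts 24 hr at 37 C; detection uses One-Glo after 30 min at room temperature.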

Experiment [13] addresses Peroxisome proliferator-activated receptor alpha (Homo sapiens) (UniProt Q07869). Nature of the experiment: qHTS assay for small molecule agonists of the peroxisome proliferator-activated receptor alpha (PPARalpha) signaling pathway (AID 651778; active = well fitted curve in the direction sought with a large enough effect; an effect the other way counts as inactive or inconclusive; note: % of control where 0% means no effect). The conditions noted are these: PathHunter PPARalpha complementation, chemiluminescence, 6 h; max response: stronger effect = higher value. Put shortly:
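Cells plated at 2,000/well and held overnight at 37 C, 5% CO2, then compound added by pin tool for 6 hr; after PathHunter detection reagent and 60 min at room temperature, chemiluminescence from enzyme complementation was read.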

The nature of experiment [14]: qHTS assay for small molecule agonists of the antioxidant response element (ARE) signaling pathway measured by Nrf2-dependant transcriptional activity - cell viability counter screen (AID 720653; active = well fitted curve in the direction sought with a large enough effect in the repeat runs; an effect the other way counts as inactive or inconclusive; note: % is set by controls: 0 for no effect and ±100 for the full control effect). The conditions noted are these: ARE-bla HepG2 viability, CellTiter-Glo ATP luminescence, 16 h; max response: stronger effect = lower value. Put shortly: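 ARE-bla HepG2 cells (2,000/well) rested 5 hrs at 37C/5% CO2, then exposed to compounds in DMSO for 16 hrs. Viability was read in the same wells as intracellular ATP by luminescence, 30 min at room temperature after reagent addition.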

Experiment [15] is described as follows: qHTS assay for cell viability of HEK293 cells (AID 743288; active = well fitted curve in the direction sought with a large enough effect; an effect the other way counts as inactive or inconclusive; note: % is set by controls: 0 for no effect and ±100 for the full control effect; nearly all actives have a fitted effect of over 50% in size). Conditions: ATP luminescence (CellTiter-Glo), 18 h; max response: stronger effect = lower value. Put shortly:
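After 18 h compound exposure at 37 C, parental HEK293 cells (2,000/well) are lysed with CellTiter-Glo and luminescence is read following 30 min at room temperature.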

Experiment [16] in a line: qHTS assay for cell viability of the p53RE-bla HCT-116 cell line (AID 743292; active = well fitted curve in the direction sought with a large enough effect; an effect the other way counts as inactive or inconclusive; note: % is set by controls: 0 for no effect and ±100 for the full control effect; nearly all actives have a fitted effect of over 55% in size). The method in brief: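 Quantitative high-throughput format: compounds in DMSO were pinned onto p53RE-bla HCT-116 cells (4,000/well) and incubated 16 h at 37 C. Total intracellular ATP, read by CellTiter-Glo luminescence, reflects viable cell number.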
The target of experiment [17] is Vitamin D3 receptor (Homo sapiens) (UniProt P11473). Nature of the experiment: qHTS assay for small molecule agonists of vitamin D receptor signaling (AID 588543). The method in brief: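 GeneBLAzer VDR-UAS-bla HEK293T cells in 2% charcoal-stripped FBS medium were dosed with compound titrations for 16 h at 37 °C; CCF4 β-lactamase readout (405 nm ex, 460/530 nm em). EC50 and efficacy from Hill fits, normalized to 50 nM calcitriol (100%) and DMSO (0%).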

Experiment [18] can be described thus: qHTS assay for small molecule agonists of the antioxidant response element (ARE) signaling pathway (AID 651741; active = well fitted activation curve with a large enough effect in the signal ratio; the % refers to the signal ratio; note: % of control where 0% means no effect). The method in brief: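 Reporter: beta-lactamase under ARE, stably in HepG2. Exposure: 16 h, 37 C, compounds delivered in DMSO by pin tool after 5 h cell preincubation. Readout: FRET substrate fluorescence after 2 h at RT.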
Experiment [19] in a line: qHTS assay for small molecule activators of the p53 signaling pathway (AID 651743; active = well fitted activation curve with a large enough effect in the signal ratio, not every such curve was filed as active; the % refers to the signal ratio; note: series mostly up to about 92 µM; % of control where 0% means no effect). The conditions noted are these: HCT-116 p53RE-bla, beta-lactamase FRET ratio, 16 h; activation: stronger effect = higher value. The method in brief:
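Agonist-mode quantitative HTS in HCT-116 cells carrying a p53-response-element beta-lactamase reporter; 16 h compound treatment at 37 C, then FRET substrate loading for 2 h at room temperature and fluorescence read.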

Experiment [20] is described as follows: qHTS assay for small molecule agonists of the antioxidant response element (ARE) signaling pathway measured by Nrf2-dependant transcriptional activity (AID 720636; active = well fitted curve in the direction sought with a large enough effect in the repeat runs; an effect the other way counts as inactive or inconclusive;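 note: HepG2 cells with an ARE-driven luciferase reporter; % of control where 0% means no effect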). Put shortly: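 First, ARE-luc HepG2 cells attached for 6 hr at 37 C in 1% dialyzed FBS medium. Next, compound or DMSO was added and incubated 16 hr. Finally, ONE-Glo reagent was added and luminescence measured after 30 min.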

Experiment [21] concerns the target Nuclear receptor subfamily 1 group I member 2 (Rattus norvegicus) (UniProt Q9R1A7). Nature of the experiment: qHTS assay for small molecule activators of the rat pregnane X receptor (rPXR) signaling pathway (AID 651751; call rule not given here; note: 0% is about no effect). Conditions: rPXR reporter cells, luciferase (One-Glo), 24 h.
Experiment [22] in a line: qHTS assay for small molecule activators of the human pregnane X receptor (PXR) signaling pathway (AID 720659; call rule not given here; note: 0% is about no effect).
Experiment [23] deals with Peroxisome proliferator-activated receptor gamma (Homo sapiens) (UniProt P37231). Nature of the experiment: qHTS assay for small molecule antagonists of peroxisome proliferator-activated receptor gamma signaling (AID 588537; active = well fitted inhibition curve with a large enough effect in the signal ratio, with a control signal flat, not every such curve was filed as active; the % refers to the signal ratio; note: potency is the fitted concentration of half-maximal effect). The method in brief: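 Compounds are tested as concentration series for inhibition of rosiglitazone-driven (50 nM) reporter expression in GeneBLAzer PPAR-gamma-UAS-bla HEK293 cells. After 16 h at 37 C, CCF4 substrate is added for 2 h at room temperature and blue/green fluorescence is measured.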

In experiment [24] the target is Thyroid hormone receptor beta (Homo sapiens) (UniProt P10828). Description: qHTS assay for small molecule antagonists of thyroid hormone receptor beta signaling (AID 588547; active = well fitted inhibition curve with a large enough effect in the signal ratio, with a control signal flat, not every such curve was filed as active; the % refers to the signal ratio). Conditions: TR-UAS-bla HEK293, beta-lactamase ratio, antagonist mode, 18 h. Put shortly:
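TR-UAS-bla GripTite HEK293 cells in 2% charcoal/dextran FBS medium were preincubated 4 h at 37 C, given compound (0.59 nM to 92 uM) plus 0.4 nM T3 (final) for 18 h, then CCF4 for 2 h at RT; Hill fit gave IC50.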

The nature of experiment [25]: qHTS assay for small molecule antagonists of peroxisome proliferator-activated receptor delta signaling (AID 588535; active = well fitted inhibition curve with a large enough effect in the signal ratio, with a control signal flat, not every such curve was filed as active; the % refers to the signal ratio;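 for max response: cells co-treated with a PPAR-delta agonist as stimulator during compound exposure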). Conditions: HEK293T PPARd-UAS-bla, beta-lactamase FRET ratio, 18 h; 460 nm channel. Put shortly: (§2)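 Inhibition of PPAR-delta response element-driven beta-lactamase expression is measured in HEK293T cells exposed to a compound titration series for 18 hrs at 37 C. Half-maximal inhibition comes from Hill equation fitting.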

Experiment [26] deals with Peroxisome proliferator-activated receptor delta (Homo sapiens) (UniProt Q03181). The description is as above. The method in brief:
as §2

Inconclusive results are not listed. Active and inactive are the calls of the source. Unless noted, calls come from the whole dose curve.

Peroxisome proliferator-activated receptor gamma (Homo sapiens), sequence (P37231 whole entry, looked up): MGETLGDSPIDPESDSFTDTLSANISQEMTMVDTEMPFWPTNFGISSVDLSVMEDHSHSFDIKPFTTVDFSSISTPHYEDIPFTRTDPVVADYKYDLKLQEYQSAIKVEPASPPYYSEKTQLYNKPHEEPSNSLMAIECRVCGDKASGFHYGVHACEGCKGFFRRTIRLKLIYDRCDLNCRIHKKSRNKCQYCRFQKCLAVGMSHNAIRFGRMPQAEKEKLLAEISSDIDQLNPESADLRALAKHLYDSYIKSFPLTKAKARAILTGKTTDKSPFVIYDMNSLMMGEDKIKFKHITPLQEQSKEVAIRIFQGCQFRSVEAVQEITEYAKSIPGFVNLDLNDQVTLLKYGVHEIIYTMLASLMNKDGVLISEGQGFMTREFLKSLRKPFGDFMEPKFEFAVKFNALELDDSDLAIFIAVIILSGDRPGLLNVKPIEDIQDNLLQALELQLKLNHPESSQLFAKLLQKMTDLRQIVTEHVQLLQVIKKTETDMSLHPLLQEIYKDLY
Vitamin D3 receptor (Homo sapiens), sequence (P11473 whole entry, looked up): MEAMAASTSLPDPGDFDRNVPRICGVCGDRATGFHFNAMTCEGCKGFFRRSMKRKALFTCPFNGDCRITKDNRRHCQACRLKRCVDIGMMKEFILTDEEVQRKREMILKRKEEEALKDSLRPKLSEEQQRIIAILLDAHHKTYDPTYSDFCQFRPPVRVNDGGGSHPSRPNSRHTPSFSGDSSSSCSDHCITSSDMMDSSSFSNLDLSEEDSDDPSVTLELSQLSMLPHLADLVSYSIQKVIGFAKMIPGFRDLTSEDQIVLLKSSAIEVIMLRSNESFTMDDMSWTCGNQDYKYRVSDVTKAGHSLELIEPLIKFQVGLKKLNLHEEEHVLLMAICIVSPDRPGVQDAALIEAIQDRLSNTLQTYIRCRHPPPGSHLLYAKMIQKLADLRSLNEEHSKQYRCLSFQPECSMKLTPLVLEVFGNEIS
Glucocorticoid receptor (Homo sapiens), sequence (P04150 whole entry, looked up): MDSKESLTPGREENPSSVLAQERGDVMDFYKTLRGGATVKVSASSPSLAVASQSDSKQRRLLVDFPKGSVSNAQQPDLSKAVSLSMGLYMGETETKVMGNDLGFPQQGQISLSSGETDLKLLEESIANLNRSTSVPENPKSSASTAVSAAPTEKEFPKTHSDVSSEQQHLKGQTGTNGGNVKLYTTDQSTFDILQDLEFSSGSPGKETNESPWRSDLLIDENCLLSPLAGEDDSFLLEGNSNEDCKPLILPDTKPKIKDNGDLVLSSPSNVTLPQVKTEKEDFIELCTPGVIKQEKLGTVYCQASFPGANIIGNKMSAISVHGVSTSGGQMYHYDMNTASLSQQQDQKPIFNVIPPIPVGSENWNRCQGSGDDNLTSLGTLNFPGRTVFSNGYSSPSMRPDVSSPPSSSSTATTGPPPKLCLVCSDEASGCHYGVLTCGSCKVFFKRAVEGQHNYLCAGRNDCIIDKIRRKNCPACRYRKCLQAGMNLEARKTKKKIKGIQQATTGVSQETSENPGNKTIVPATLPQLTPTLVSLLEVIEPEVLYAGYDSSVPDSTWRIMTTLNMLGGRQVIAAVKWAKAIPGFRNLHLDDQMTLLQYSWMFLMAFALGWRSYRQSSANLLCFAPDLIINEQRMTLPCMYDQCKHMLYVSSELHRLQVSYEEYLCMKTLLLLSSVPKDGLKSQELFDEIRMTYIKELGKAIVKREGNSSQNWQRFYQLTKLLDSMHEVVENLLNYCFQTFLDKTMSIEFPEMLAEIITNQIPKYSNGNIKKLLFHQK
Peroxisome proliferator-activated receptor alpha (Homo sapiens), sequence (Q07869 whole entry, looked up): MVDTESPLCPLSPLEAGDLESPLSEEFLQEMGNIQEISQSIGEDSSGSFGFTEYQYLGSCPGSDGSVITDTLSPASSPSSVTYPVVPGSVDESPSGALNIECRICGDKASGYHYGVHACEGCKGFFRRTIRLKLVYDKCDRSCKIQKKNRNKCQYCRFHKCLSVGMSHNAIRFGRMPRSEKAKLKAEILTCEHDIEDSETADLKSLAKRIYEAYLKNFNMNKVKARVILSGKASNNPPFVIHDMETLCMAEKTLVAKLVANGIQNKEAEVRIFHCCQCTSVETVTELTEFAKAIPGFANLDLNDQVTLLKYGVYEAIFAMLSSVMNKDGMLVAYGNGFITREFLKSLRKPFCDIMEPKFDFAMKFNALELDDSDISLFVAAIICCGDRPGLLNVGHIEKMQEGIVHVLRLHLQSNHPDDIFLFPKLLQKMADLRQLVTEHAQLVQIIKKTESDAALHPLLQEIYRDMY
Nuclear receptor subfamily 1 group I member 2 (Rattus norvegicus), sequence (Q9R1A7 whole entry, looked up): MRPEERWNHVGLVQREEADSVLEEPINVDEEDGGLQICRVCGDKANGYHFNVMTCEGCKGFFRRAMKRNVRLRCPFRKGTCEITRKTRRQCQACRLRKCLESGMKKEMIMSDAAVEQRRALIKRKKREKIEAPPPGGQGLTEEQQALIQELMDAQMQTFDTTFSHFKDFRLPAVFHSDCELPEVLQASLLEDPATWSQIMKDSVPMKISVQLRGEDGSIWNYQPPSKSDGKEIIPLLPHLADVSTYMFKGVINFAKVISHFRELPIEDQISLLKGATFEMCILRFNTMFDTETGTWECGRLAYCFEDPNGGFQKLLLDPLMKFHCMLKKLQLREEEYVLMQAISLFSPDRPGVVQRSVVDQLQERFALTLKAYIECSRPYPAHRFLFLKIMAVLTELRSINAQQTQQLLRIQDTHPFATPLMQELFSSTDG
Retinoic acid receptor RXR-alpha (Homo sapiens), sequence (P19793 whole entry, looked up): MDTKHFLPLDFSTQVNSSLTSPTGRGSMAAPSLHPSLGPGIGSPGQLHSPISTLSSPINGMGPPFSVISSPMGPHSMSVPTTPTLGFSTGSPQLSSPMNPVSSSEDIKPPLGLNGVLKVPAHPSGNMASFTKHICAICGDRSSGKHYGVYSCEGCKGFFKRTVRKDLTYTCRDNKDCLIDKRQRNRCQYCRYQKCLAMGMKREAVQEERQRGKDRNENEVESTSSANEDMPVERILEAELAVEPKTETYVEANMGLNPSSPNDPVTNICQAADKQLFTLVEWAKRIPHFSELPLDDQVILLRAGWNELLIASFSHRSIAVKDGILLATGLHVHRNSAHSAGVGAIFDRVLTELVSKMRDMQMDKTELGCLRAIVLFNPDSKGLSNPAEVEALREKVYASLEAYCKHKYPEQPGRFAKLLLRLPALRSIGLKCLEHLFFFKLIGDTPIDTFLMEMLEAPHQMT
Thyroid hormone receptor beta (Homo sapiens), sequence (P10828 whole entry, looked up): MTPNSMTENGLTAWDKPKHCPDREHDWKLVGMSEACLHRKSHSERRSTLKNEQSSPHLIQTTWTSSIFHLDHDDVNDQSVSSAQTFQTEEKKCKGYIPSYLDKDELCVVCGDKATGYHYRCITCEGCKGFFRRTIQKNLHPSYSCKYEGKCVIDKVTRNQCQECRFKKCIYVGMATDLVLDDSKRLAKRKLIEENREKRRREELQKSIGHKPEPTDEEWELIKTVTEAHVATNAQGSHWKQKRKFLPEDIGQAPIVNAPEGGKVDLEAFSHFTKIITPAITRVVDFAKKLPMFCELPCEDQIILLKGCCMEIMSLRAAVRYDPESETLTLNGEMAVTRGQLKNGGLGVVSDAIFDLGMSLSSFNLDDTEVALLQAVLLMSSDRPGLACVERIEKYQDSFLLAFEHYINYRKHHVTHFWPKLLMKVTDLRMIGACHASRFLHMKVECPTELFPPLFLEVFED
Peroxisome proliferator-activated receptor delta (Homo sapiens), sequence (Q03181 whole entry, looked up): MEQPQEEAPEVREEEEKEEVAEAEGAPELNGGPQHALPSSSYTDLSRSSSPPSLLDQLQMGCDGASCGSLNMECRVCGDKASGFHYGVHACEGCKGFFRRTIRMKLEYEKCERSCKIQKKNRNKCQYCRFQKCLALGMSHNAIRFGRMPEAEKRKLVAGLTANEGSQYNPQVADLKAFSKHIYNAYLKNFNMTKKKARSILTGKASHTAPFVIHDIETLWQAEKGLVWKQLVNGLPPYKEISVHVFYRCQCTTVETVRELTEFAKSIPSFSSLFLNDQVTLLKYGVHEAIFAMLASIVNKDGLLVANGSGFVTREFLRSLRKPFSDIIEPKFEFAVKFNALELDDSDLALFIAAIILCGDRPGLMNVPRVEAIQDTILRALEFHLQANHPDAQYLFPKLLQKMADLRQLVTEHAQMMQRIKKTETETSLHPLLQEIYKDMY

Take `CON(C)C(=O)Nc1ccc(Cl)c(Cl)c1`: the activation in [1] is -2.11% (inactive); in experiment [11], -2.01% (inactive). In addition, the Potency entry in experiment [2], in experiment [4], in experiment [5], in experiment [7], in experiment [8] and in experiment [16] was “inactive” in each case. In addition, in [3], the compound was called inactive. The max response is -3.25% in experiment [6]; -15.9% in experiment [9]; -0.419% (inactive) in experiment [10]; -1.01% (inactive) in [13]; -26.6% (inactive) in [14]; -2.77% (inactive) in experiment [15]. Besides, the Potency in experiment [12] is 35.5 µM (active).

In the case of `CC(C)(C)OOC(C)(C)CCC(C)(C)OOC(C)(C)C`, the Potency result in experiment [2], in experiment [5], in experiment [7], in experiment [8], in experiment [18] and in [20] was “inactive” in each case. In addition, the Potency entry in experiment [16] is “inactive”. In addition, the compound was classed as inactive in experiment [17] and in experiment [22]. Also, the max response in experiment [6] is -2.41%; in experiment [9], -4.8%; in experiment [10], -1.22% (inactive); in experiment [13], 0.675% (inactive); in experiment [14] it was -14% (inactive); in experiment [15] it was 0.0033% (inactive). In experiment [21], the max response was -1.16% (inactive). In addition, the activation in experiment [19] was 2.86% (inactive).

As to `N#Cc1c[nH]cc1-c1cccc2c1OC(F)(F)O2`, the activation in [1] is -6.3% (inactive); in experiment [11] it was -3.39% (inactive). Further, the call in experiment [3] and in [17] was inactive. For the same compound, the Potency in experiment [23] is 31.6 µM (active); in [7], 2.24 µM (active). Besides, the max response in experiment [6] was -13.3%; in experiment [13], -0.738% (inactive); in [14], -6.59% (inactive); in [15] it was -14.2% (inactive). The Potency result in experiment [8], in [20] and in [16] was “inactive” throughout.

Regarding `COc1cc(OC)nc(Sc2cccc(Cl)c2C(=O)O)n1`, the activation in [1] was 5.02% (inactive); in [11], 0.833% (inactive). For the same compound, the Potency result in experiment [2], in experiment [4], in experiment [23], in experiment [5], in [7] and in experiment [8] was “inactive” throughout. The Potency entry in experiment [18], in experiment [20] and in experiment [16] was “inactive” each time. The outcome in [17] and in experiment [22] was inactive. The max response in [6] was -16.4%; in experiment [9], -2.85%; in [10], -5.7% (inactive); in [13], -1.08% (inactive); in experiment [14] it was -2.11% (inactive); in experiment [15] it was -8.52% (inactive). Further, the max response in [21] is 3.18% (inactive). The activity change % (negative = inhibition) in experiment [24] was 6.23% (inactive).

Turning to `C=CCOc1nc(OCC=C)nc(OCC=C)n1`, in experiment [3], the outcome was inactive.

Take `C1=Cc2cccc3cccc1c23`: the activation in experiment [1] was -9.46% (inactive); in [19], -6.25% (inactive); in [12] it was 0.26% (inactive). Also, the Potency entry in experiment [2], in [26], in [4], in experiment [23], in experiment [5] and in [7] was “inactive” in each case. The Potency entry in experiment [8], in [20] and in [16] was “inactive” in each case. For the same compound, the call in [3] and in [17] was inactive. Besides, the max response is -1.47% in experiment [25]; -12.5% in experiment [6]; 3.92% (inactive) in experiment [13]; -6.24% (inactive) in experiment [14]; 3.17% (inactive) in experiment [21]. Moreover, in experiment [24], the activity change % (negative = inhibition) is 1.99% (inactive).
